Data on 15 compounds can be found in PubChem BioAssay AID2472 (National Center for Advancing Translational Sciences (NCATS), 2010).

Values joined by “and” are separate entries in the source; they are usually repeats but may differ in a detail not shown here. Equal entries are not always repeated. Screen size: about 290,000 compounds; about 2,000 (0.69%) were called active. Cut-off read from the data, not from the text of the source: active = activity change below about -30%; inactive = the rest, inconclusive results apart. What follows is part of a selection rich in actives, with near analogues and random picks from the rest. Some compounds were tested as several samples or in several runs, with calls that do not always agree.
% is set by controls: 0 for no effect and ±100 for the full control effect.

The nature of this experiment: qHTS Assay for Inhibitors of Fructose-1,6-bisphosphate Aldolase from Giardia Lamblia: Coupling assay counterscreen. The note with it: coupling enzyme system counterscreen, AmpLite Red fluorescence; at 58.2 µM (top of the series). The source says:
MLPCN Grant: MH085699-01 Assay Provider: Osnat Herzberg, University of Maryland NCGC Assay Overview: The objective of this project is to obtain compounds that inhibit Giardia lamblia growth. G. lamblia is a human pathogen which afflicts impoverished nations; it is the most common cause of outbreaks of diarrhea in the United States. During the course of our study of potential drug targets in Giardia, we have identified the Class II (Zn2+ functions in electrophilic catalysis) fructose-1,6-bisphosphate aldolase (FBPA) as an excellent candidate for drug targeting. FBPA is a key glycolytic pathway enzyme, essential for G. lamblia survival. The human FBPA belongs to the Class I aldolases, which have a different substrate binding site structure and a radically different catalytic mechanism (employing a lysine-Schiff base intermediate). Therefore, affinity-based or mechanism-based inhibitors of the Giardia FBPA are expected not to interfere with the catalytic function of the human FBPA. A glyceraldehyde-3-phosphate dehydrogenase/triose phosphate isomerase/NAD/arsenate coupled assay was adapted to the 1536-well HTP format for use in the primary screen. This was done by coupling it to a diaphorase/resazurin/resorufin reaction that can be monitored by fluorescence (excitation, 544 nm; emission, 590 nm). Compounds identified in this screen will be further evaluated by coupling the […]/triose phosphate isomerase/NADH assay to a phenazine methosulfate/tetranitroblue tetrazolium color reaction. False positives due to the dehydrogenases and diaphorase inhibition will be eliminated, and selectivity assay will triage inhibitors of mammalian triose phosphate isomerase and the Class I FBPA. G. lamblia FBPA inhibitors identified by the in vitro analyses will be examined for growth inhibition of Giardia trophozoites, and for cytotoxicity in human cells. This assay specifically addresses whether activity observed in the primary screen (AID 2451) is related to inhibition of the coupling assay used, as opposed to inhibition of aldolase. Actives in this assay are considered inconclusive for activity against aldolase.
NCGC Assay Protocol: Step,Parameter,Value,Description 1,Coupling enzyme reagent,2 uL,glyceraldehyde-3-phosphate 2,Compound,23 nL,3.68 nM-57.5 uM final concentration 3,Time,10 min,RT Incubation 4,Substrate/detection Reagent,2 uL,Substrate + enzyme coupling system + AmpLite Red kit 5,Time,20 min,RT Incubation 6,Detector,525 nm/598 nm (Fluorescence),ViewLux Fluorescence Read (Read 1) Notes: 1,Medium-binding black solid-bottom Kalypsys plates. FRD or Kalypsys dispenser. 2,Compound Library (10 mM ,1:5 dilution). Pin-transferred for a [final] range of 3.68 nM-57.5 uM. 3,RT incubation 4,FRD or Kalypsys dispenser, 2 uL of reaction mixture. Bottle kept at 4C and covered in foil to protect from light. 5,RT incubation 6,ViewLux Protocol 1194; Excitation filter wheel A (525/20 Pol; BODIPY TMR FP), Emission filter wheel B (598/25 S; BODIPY TMR FP S). Keywords: Fructose-bisphosphate aldolase, FBPA , Giardia lamblia , Giardia, HTS, Inhibitors
For the compound `CN(C)C[C@H]1CCCC[C@]1(O)c1cccc(O)c1`, the activity change, negative = inhibition was 0.267% (inactive).
The figure for `NCCc1c[nH]c2ccc(O)cc12` is -9.84% (inactive) and -40.6% (active); for `Cc1cccc2c(CCN)c[nH]c12` it is -2.64% (inactive).
The figure for `Nc1ccc(-c2ccc(N)c(N)c2)cc1N` is 3.84% (inactive); for `C[C@@H]1C[C@H]2CC[C@H](O2)[C@H](C)C(=O)O[C@@H](C)C[C@@H]2CC[C@@H](O2)[C@@H](C)C(=O)O[C@H](C)C[C@H]2CC[C@H](O2)[C@H](C)C(=O)O[C@@H](C)C[C@@H]2CC[C@@H](O2)[C@@H](C)C(=O)O1` it is -0.707% (inactive); for `N#Cc1cc(Br)c(O)c(Br)c1` it is 2.57% (inactive).
In the case of `CCCCCCCCCCCCN=C(N)N`, the activity change, negative = inhibition is -0.411% (inactive).
The figure for `COc1cc(Cn2c(N)c(C(=O)NCc3ccco3)c3nc4ccccc4nc32)cc(OC)c1OC` is -52% (active); for `CCOC(=O)C(O)(c1ccc(NC(=O)c2ccco2)c(OC)c1)C(F)(F)F` (stereo not given) it is -4.29% (inactive).
Consider `CCOC(=O)c1c(N)n(Cc2ccccc2)c2nc3ccccc3nc12`, for which the activity change, negative = inhibition is -2.59% (inactive).
The figure for `CC(=O)[O][Sn]([c]1ccccc1)([c]1ccccc1)[c]1ccccc1` is -1.83% (inactive); for `C[C@]12O[C@H](C[C@@]1(O)C(=O)O)n1c3ccccc3c3c4c(c5c6ccccc6n2c5c31)CNC4=O` it is 0.208% (inactive).
The figure for `CO[C@H]1[C@@H](O)[C@@H](C)O[C@H](O[C@H]2[C@H](Oc3cccc4c(O)c5c(=O)oc6ccc(C)c7c(=O)oc(c34)c5c67)O[C@H](C)[C@H](O)[C@@H]2O)[C@@H]1O` is -47.8% (active); for `C/C(CCc1c[nH]c2ccccc12)=N\O` it is -2.5% (inactive); for `C[C@H]1C/C=C/[C@@H]2[C@@H]3O[C@]3(C)[C@@H](C)[C@H]3[C@H](Cc4ccccc4)NC(=O)[C@]32OC(=O)O/C=C/[C@](C)(O)C1=O` it is 1.28% (inactive).
